The values that follow come from the supplement of paper PMC9897528.

SMILES strings stand for the structures. Values without a mark were called inactive.
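Note: conidia screened in RPMI 1640 medium under 5% CO2, growth read by spectrophotometer, medium with 0.5% DMSO serving as the untreated reference.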

The assay deals with Scedosporium aurantiacum CBS 136046. The assay can be described thus: growth inhibition relative to DMSO control (OD600); higher = more antifungal activity, active = 80 or more; extreme values may be limits of the assay. Particulars: 5 µM; 72 h; 37 °C.
As to `NC(=O)c1c(N)sc2c1CCCCC2`, the growth inhibition is 6.23%.
Then `Cc1nc(Nc2ccc(F)cc2)nc(N2CCc3ccccc3C2C)c1C` (stereo not drawn), with 25.2%; and `Clc1ccc(COC(Cn2ccnc2)c2ccc(Cl)cc2Cl)c(Cl)c1` (stereo not drawn), with 80.6% (active).
To `CCC[C@@H]1C[C@@H](C(=O)N[C@@H]([C@H]2O[C@H](SC)[C@H](O)[C@@H](O)[C@H]2O)[C@H](C)Cl)N(C)C1` belongs 16.8%.
Then `CN(C(=O)C1(c2ccc(Cl)cc2)CCC1)c1ccccc1`, with 13.9%; and `NC[C@H]1O[C@H](O[C@H]2[C@H](O)[C@@H](O[C@H]3O[C@H](CO)[C@@H](O)[C@H](N)[C@H]3O)[C@H](N)C[C@@H]2N)[C@H](N)C[C@@H]1O`, with 15.5%.
In the case of `CC(C)(C)c1ccc(C(=O)NC(=O)N2CCCc3ccccc32)cc1`, the growth inhibition was 0.0285%.
With `CSC[C@H]1CN(Cc2c[nH]c3c(N)ncnc23)C[C@@H]1O`, the growth inhibition was 10.5%.
To `CC(C)C(=O)N[C@H]1[C@H]([C@H](O)[C@H](O)CO)OC(C(=O)O)=C[C@@H]1N=[N+]=[N-]` belongs 9.45%; to `CCC[C@H](NC(=O)[C@@H]1[C@H]2CCC[C@H]2CN1C(=O)[C@@H](NC(=O)[C@@H](NC(=O)c1cnccn1)C1CCCCC1)C(C)(C)C)C(=O)C(=O)NC1CC1`, 4.34%; to `CC(=O)N1c2ccccc2NC2=C(C(=O)CC(C)(C)C2)C1c1ccc(OCc2ccccc2)cc1` (stereo not drawn), 15.4%.
Turning to `COc1cc(C)c2c(Oc3cccc(C(F)(F)F)c3)c(OC)cc(NC(C)CCCN)c2n1` (stereo not drawn), the growth inhibition is 33.4%.
To `CC(=O)Nc1cc(NS(=O)(=O)c2ccc(Cl)cc2)cc2c(Cl)[nH]nc12` belongs 21.6%; to `COc1ccc(SCC(=O)N2c3ccccc3Sc3ccccc32)cc1`, 19.3%; to `CCCCCCCCC(CP(=O)(O)C(C)N)C(=O)O` (stereo not drawn), 6.14%.
To `CCNC(=O)Nc1cc(-c2ccccc2)c(-c2cncc(C(=O)O)c2)cn1` belongs 8.53%; to `Cc1cc(CCOc2c(C)cc(-c3nnn(C)n3)cc2C)on1`, 3.61%; to `Fc1ccc(-c2nc(-c3c[nH]c4ccc(Br)cc34)[nH]c2-c2ccc(F)cc2)cc1`, 28.1%.
For `Cn1c2ccccc2c(=O)c2c(O)cccc21`, the growth inhibition is 6.84%.
Then `Fc1ccc(-n2cc(Cn3c(-c4cccc(F)c4)nc4ccccc43)nn2)cc1`, with 17.9%.
Then `O=S(=O)(NCB(O)O)c1cc2c(Cl)ccc(Cl)c2s1`, with 5.78%; and `Nc1nc(-c2ccccc2)nc2[nH]nc(Nc3ccc(C(F)(F)F)cc3)c12`, with 16.5%.
Take `O=C1NC(=O)C(Br)=C1Br`: the growth inhibition was 24.4%.
To `COc1ccc(CNC(=O)C(NS(=O)(=O)c2ccc3nc(C)sc3c2)C(C)C)cc1` (stereo not drawn) belongs 26.3%.
Then `Cc1ccccc1NC(=O)Nc1cccc([N+](=O)[O-])c1`, with 12.4%; and `NCC(=O)Nc1ccc(-n2nc(C(F)(F)F)cc2-c2ccc3c(ccc4ccccc43)c2)cc1`, with 25.5%.
Then `NC(=O)c1ccc(I)c([N+](=O)[O-])c1`, with 13.9%; and `O=S(=O)(Nc1ccc(O)cc1)c1cccc2cccnc12`, with 13.2%.
In the case of `CN1CCN(c2ccc3[nH]c(-c4ccc5[nH]c(-c6ccc(O)cc6)nc5c4)nc3c2)CC1`, the growth inhibition is 11.7%.
To `CCCCCCC1c2ccc(O)cc2Oc2cc(O)ccc21` belongs 4.47%.
For the compound `COc1ccc(NC(=O)CC2Sc3ncnn3C2=O)cc1` (stereo not drawn), the growth inhibition is 0%.
As to `CCN(CC)CCn1c(=N)n(CC(O)COc2ccc(Cl)cc2Cl)c2ccccc21` (stereo not drawn), the growth inhibition was 10.2%.
To `Cc1cc(C)n2nc(C(=O)NS(=O)(=O)c3c(C)cccc3OC(F)(F)F)nc2n1` belongs 0%; to `O=c1cc(OCc2ccccc2)ccn1Cc1ccccc1`, 9.92%.
Then `O=C(O)c1cc(-c2ccc(Br)cc2)nc2ccc(Cl)cc12`, with 15.5%.
Then `NC(=S)N/N=C/c1ncccc1N`, with 23.2%; and `CC1CN(c2ncnc3c2c(-c2ccccc2)cn3-c2ccc(F)cc2)CC(C)O1` (stereo not drawn), with 20.4%; and `CCCCN1C[C@H](O)[C@@H](O)[C@H](O)[C@H]1CO`, with 3.51%.
